According to PubChem BioAssay AID2563 (Broad Institute, 2010):
About 800 (0.28%) of roughly 290,000 compounds were called active.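 The calls were made as follows: active = fall in fluorescence gain of 50% or more versus controls, with final raw signal at or below 3038400; inconclusive = same 50% fall but final raw signal above 3038400; inactive = fall in fluorescence gain under 50%.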 Shown is part of a subset that was picked to be rich in actives.

Target: CAAX prenyl protease 2 (Saccharomyces cerevisiae (strain ATCC 204508 / S288c)) (UniProt Q03530)
Experiment: yeast Rce1p protease inhibitors, primary screen, biochemical, fluorescence, cell-free homogeneous (AID 2563)
Conditions: yeast membranes, quenched prenylated peptide cleavage fluorescence

CAAX prenyl protease 2 (Saccharomyces cerevisiae (strain ATCC 204508 / S288c)), sequence (Q03530 whole entry, looked up): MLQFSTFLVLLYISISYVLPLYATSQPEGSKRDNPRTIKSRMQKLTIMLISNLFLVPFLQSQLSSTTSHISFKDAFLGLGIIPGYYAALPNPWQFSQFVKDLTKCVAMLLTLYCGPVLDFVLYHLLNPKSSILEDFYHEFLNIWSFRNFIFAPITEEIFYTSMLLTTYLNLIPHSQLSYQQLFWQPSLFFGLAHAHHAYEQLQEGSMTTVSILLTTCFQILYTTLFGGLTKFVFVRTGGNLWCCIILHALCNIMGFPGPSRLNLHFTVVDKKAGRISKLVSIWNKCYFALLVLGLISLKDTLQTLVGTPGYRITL

outcome, active:
CCCNC(=O)c1c(N)n(-c2ccc(S(N)(=O)=O)cc2)c2nc3ccccc3nc12
COc1ccc(-c2oc3ncn(Cc4ccco4)c(=N)c3c2-c2ccc(OC)cc2)cc1
CCCOc1ccccc1C(=O)NCCCC(=O)O
CC(=O)N(Cc1cccs1)C1CCOC(C)(C)C1 (stereo not drawn)
CN(C)c1ccc(/C=N/NC(=O)C(O)c2ccc(Br)cc2)cc1 (stereo not drawn)
CCCCCCCCCCOC(=O)Cn1c(COc2cccc(OC)c2)[n+](C)c2ccccc21
CCCCCCCCCCOC(=O)Cn1c(COc2ccc(C)cc2)[n+](C)c2ccccc21
CC(=O)NC(Cc1c[nH]c2ccccc12)C(=O)O (stereo not drawn)
O=C1CCCC(O)=C1N=Nc1ccc2ncsc2c1
COc1ccc(-c2cn3ccc(C)cc3n2)cc1
C=CCc1cccc(/C=N/NC(=O)COc2ccc(-n3cnnn3)cc2)c1O
Cc1cc(C)nc(SCc2cn3c(C)cc(C)nc3n2)n1
CS(=O)(=O)Nc1ccc(C2=NN(S(C)(=O)=O)C(c3cccs3)C2)cc1 (stereo not drawn)

outcome, inactive:
COc1ccc(CCNC(=S)N2CCN(S(=O)(=O)c3ccc(F)cc3)CC2)cc1
CC(=O)C12CC(C)=C(C)CC1CC1C3CCC4=CC(=O)CCC4(C)C3CCC12C (stereo not drawn)
CSc1nsc(NC(=O)Nc2ccccc2)n1
CCN(Cc1ccccc1)C(=O)Cc1ccc(OC)c(S(=O)(=O)N2CCOCC2)c1
O=C(COc1coc(CN2CCN(c3ccccc3)CC2)cc1=O)Nc1ccccc1F
COCCCN(C(=O)CSCc1ccc(C)cc1)c1c(N)n(Cc2ccccc2)c(=O)[nH]c1=O
COc1ccc(N2CCN(S(=O)(=O)c3cc4c5c(c3)C(C)C(=O)N5CCC4)CC2)cc1 (stereo not drawn)
O=C(Nc1ncccc1O)c1ccc(S(=O)(=O)N2CCCCCC2)cc1
COc1cc(C2C(C(=O)c3cccs3)=C(O)C(=O)N2CCN2CCOCC2)ccc1OCCC(C)C (stereo not drawn)
Cc1ccc2nc(SCC(=O)N3CC(C)OC(C)C3)nc(=O)n2c1 (stereo not drawn)
Cc1cccc(C)c1NC(=O)CNC(=O)c1c(C)nn(-c2ccccc2)c1C
CCc1noc(C)c1C(=O)N1CCCSC1=Nc1ccccc1OC
CCCCn1c(N)c(N(CC(C)C)C(=O)C2CSC3(C)CCC(=O)N23)c(=O)[nH]c1=O (stereo not drawn)
COc1ccc(CNC(=O)COC(=O)CCS(=O)(=O)c2ccc(C)cc2)cc1OC
Cc1c(NC(=O)C(C)Oc2cccc(Cl)c2)c(=O)n(-c2ccccc2)n1C (stereo not drawn)
O=C(NC1CCCCC1)c1ccc(-c2ccc(Cl)cc2)o1
CCOc1ccc(C(C)=O)cc1COC(=O)CNC(=O)c1cccs1
O=C(COc1coc(CN2CCN(c3ccccc3F)CC2)cc1=O)N1CCc2ccccc21
O=c1[nH]c(/C=C/c2cccc(Br)c2)nc2ccccc12
COc1ccc(NC(=O)CN(C)C(=O)c2ccc(COc3ccccc3)o2)cc1
Cc1ccc(S(=O)(=O)N2CCOCC2)cc1C(=O)Nc1ccccc1N1CCCC1
COc1ccc([C@@H]2[C@@H]3C(=O)N(C(C)(C)C)C(=O)[C@@H]3[C@]3(Cc4ccccc4)C(=O)N(c4cccc(Br)c4)C(=O)N23)cc1
Cc1noc(C)c1C(=O)NCCc1ccc(S(N)(=O)=O)cc1
CCOC(=O)c1c(C)c(C(=O)NCCc2ccc(S(N)(=O)=O)cc2)c(C)n1CC
CN(C)C(CNC(=O)c1cccc(S(=O)(=O)Nc2ccc(Br)cc2)c1)c1ccco1 (stereo not drawn)
COc1ccc(N2CC(C(=O)NCCN3C(=O)S/C(=C\c4cccnc4)C3=O)CC2=O)c(OC)c1 (stereo not drawn)
CC1(C)C/C(=N/Nc2ccc([N+](=O)[O-])cc2[N+](=O)[O-])C(C)(C)O1
COc1ccc(C(CNC(=O)c2ccc(NS(=O)(=O)c3ccc(F)c(C)c3)cc2)N(C)C)cc1 (stereo not drawn)
CCOC(=O)c1cnc2nc(SCc3ccccc3Cl)[nH]n2c1=O
CCOC(=O)c1cc(C(C)C)sc1NC(=O)COC(=O)c1nccnc1N
Cc1nc2ccccc2c(=O)n1-c1ccc(NS(=O)(=O)c2ccc(F)cc2F)cc1
O=C(CNC(=O)c1ccccc1Br)NCCSc1ccc(Br)cc1
COc1ccc(-c2oc3ncnc(NCCCO)c3c2-c2ccc(OC)cc2)cc1
N=c1c2c(-c3ccccc3)c(-c3ccccc3)oc2ncn1Cc1ccco1
CCCCn1c(N)c(N(CCOC)C(=O)COc2c(C)cccc2C)c(=O)[nH]c1=O
CCCCOCCCNC(=O)c1ccccc1OCC
COc1ccc(CCNC(=O)c2ccccc2OCc2ccccc2)cc1
O=C(Nc1ccc2nc3n(c(=O)c2c1)CCCC3)c1ccc(Cl)nc1
O=C(Nc1ccc(S(=O)(=O)N2CCCCC2)cc1)C1CCN(C(=O)c2ccc(F)cc2)CC1
O=C(O)CCC(=O)N(Cc1cccs1)Cc1cccs1
CC1(C)CC(N(Cc2ccccc2)C(=O)Cc2ccccc2)CCO1 (stereo not drawn)
COc1ccccc1CNC(=O)CSc1nc(=O)n(Cc2ccncc2)c2c1CCC2
Cc1ccccc1C(=O)NCC(c1ccco1)N1CCc2ccccc21 (stereo not drawn)
O=C(NCCS(=O)(=O)N1CCN(c2ccc(F)cc2)CC1)c1ccc2c(c1)OCO2
N#CCCN(C(=O)COC(=O)c1ccc(S(=O)(=O)N2CCCCCC2)cc1)c1ccccc1
Cc1ccccc1OCC(=O)Nc1ccc2c(c1)ncn2C
COc1cc(NC(=O)CSC(=S)N2CCCC2)c(OC)cc1Cl
CN(C)c1ccc(/C=N/NC(=O)c2ccc(Cn3cc(Br)cn3)o2)cc1
O=C(O)c1ccc(/C=N/NC(=O)c2ccc(Br)cc2)cc1
COc1ccc(S(=O)(=O)N2CCCCC2)cc1NC(=O)c1cc([N+](=O)[O-])ccc1N1CCOCC1
CC1(c2ccc(Cl)cc2Cl)NC(=O)N(CC(=O)Nc2cccnc2Cl)C1=O (stereo not drawn)
COc1ccc(C(CNC(=O)c2cccc(S(=O)(=O)Nc3ccccc3Cl)c2)N2CCOCC2)cc1 (stereo not drawn)
O=C(CCC1CCCCC1)Nc1cc(C(F)(F)F)ccc1N1CCOCC1
O=C(CN1CCOCC1)Nc1cccc([N+](=O)[O-])c1
Cc1ccc(S(=O)(=O)CC(=O)Nc2sc(C)c(C)c2C(N)=O)cc1
CCCCOC(=O)Cn1c(=N)n(CCN(CC)CC)c2ccccc21
COc1cccc(OCC(=O)Nc2ccccc2C(N)=O)c1
CCn1c(=N)n(CC(=O)c2cccc(OC)c2)c2ccccc21
Cc1ccc(OCc2nc3ccccc3n2C)cc1
Cc1ccc(CC(=O)N(C)CC(=O)N(CC(C)C)c2c(N)n(CC(C)C)c(=O)[nH]c2=O)cc1C
Cc1ccc(Cc2nnc(SCC(=O)Nc3ccccc3C)[nH]c2=O)cc1
CC(=O)NC(Cc1c[nH]c2ccccc12)C(=O)NCCc1ccccc1 (stereo not drawn)
Cc1cccc(C)c1OCC(=O)NC(Cc1c[nH]c2ccccc12)C(=O)O (stereo not drawn)
COc1ccccc1CCC(=O)NNC(=O)c1ccncc1
O=C(COC(=O)CCOc1ccccc1)Nc1cc(S(=O)(=O)N2CCCCC2)ccc1Cl
CCN(CC)c1ccc(NC(=O)c2ccc(=O)[nH]c2)cc1S(=O)(=O)Nc1ccc(OC)cc1
CCOC(=O)c1c(C)oc2cc(Sc3ccccc3)c(O)c(O)c12
O=C1CCCC(O)=C1N=Nc1ccc(S(=O)(=O)N2CCOCC2)cc1
COc1ccc(C(=O)N(Cc2ccccc2)c2ccc(C)cc2)cc1S(=O)(=O)N1CCOCC1
CC1CC(C)(C)CC2(C1)NC(=O)N(CC(=O)Nc1nccs1)C2=O (stereo not drawn)
COc1ccc(-c2cn3ccsc3n2)cc1
CCN(CC)S(=O)(=O)c1ccc(-c2cn3ccc(C)cc3n2)cc1
Cc1ccc(NC(=O)COC(=O)CNC(=O)c2ccc(Cl)cc2Cl)cc1S(=O)(=O)N1CCOCC1
C=CCc1ccccc1OCC(=O)N/N=C/c1ccccc1OCC
O=C(COc1ccc(-n2cnnn2)cc1)Nc1ccccc1Cl
CC(C)CN(C(=O)Cn1c(=O)cnc2ccccc21)C1CCS(=O)(=O)C1 (stereo not drawn)
O=C(NCc1ccc(Cl)cc1)C(=O)NCC1CCCN1S(=O)(=O)c1cccs1 (stereo not drawn)
CCCCN(C(=O)CCNC(=O)NC12CC3CC(CC(C3)C1)C2)c1c(N)n(CCCC)c(=O)[nH]c1=O
CC(=O)c1ccc(NC(=O)C2CCCN2S(=O)(=O)c2cccs2)cc1 (stereo not drawn)
COc1ccc2c(c1)O/C(=C\c1ccccc1O)C2=O
Cc1cc(=O)[nH]c(SCc2ccc(Cl)cc2)n1
Cc1ccc2nc(SCc3cn4c(C)cc(C)nc4n3)[nH]c2c1
COc1ccc(OCc2cn3c(C)cc(C)nc3n2)cc1
CCc1cccc(C)c1NC(=O)COC(=O)CNC(=O)c1cccs1
CCN(CC(=O)Nc1c(F)cccc1F)C(=O)c1ccc(S(=O)(=O)N2CCCCC2)cc1
Cc1ccc(S(=O)(=O)N2CCCCC2)cc1C(=O)N(C)CC(=O)Nc1cccc(F)c1
O=C(Nc1ccc(F)c([N+](=O)[O-])c1)C1CCCO1 (stereo not drawn)
CS(=O)(=O)Nc1cccc(C2=NN(S(=O)(=O)c3ccccc3)C(c3cccs3)C2)c1 (stereo not drawn)
Cc1ccc(C2CC(c3cccc(NS(C)(=O)=O)c3)=NN2S(C)(=O)=O)cc1 (stereo not drawn)
Cc1ccc(CN2CCN(c3ccccc3Cl)CC2)o1
